Results on six molecules are retold here after PubChem BioAssay (Tox21).

The nature of assay [1]: Nuclear factor erythroid 2-related factor 2/antioxidant responsive element (Nrf2/ARE) small molecule agonists: qHTS cell viability counter screen in human keratinocytes (AID 1919968; active = well fitted curve in the direction sought with a large enough effect in the repeat runs; an effect the other way counts as inactive or inconclusive; also: nearly all actives have a fitted effect of over 55% in size). The essentials: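 After a 5 h attachment period, ARE-reporter keratinocytes were dosed with compounds in DMSO and then cultured 23 h at 37 C. Cell viability came from CellTiter-Fluor signal read after a further 1 h.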

Assay [2] in a line: Nuclear factor erythroid 2-related factor 2/antioxidant responsive element (Nrf2/ARE) small molecule agonists: luciferase reporter gene qHTS assay in human keratinocytes (AID 1919969). Also: nearly all actives have a fitted effect of over 35% in size.
In assay [3] the target is Gonadotropin-releasing hormone receptor (Homo sapiens) (UniProt P30968). In words: Human gonadotropin-releasing hormone receptor (GnRHR) small molecule agonists, calcium flux assay in GnRHR-HEK293 cells (AID 1920063). Also: nearly all actives have a fitted effect of over 35% in size. An outline of the steps:
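We seeded human GnRHR-expressing HEK293 cells for 18 hours, loaded them with calcium dye for an hour at 37 C, added test compounds, and recorded fluorescence intensity kinetically for three minutes.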

The target of assay [4] is KiSS-1 receptor (Homo sapiens) (UniProt Q969F8). In words: Human kisspeptin (KISS1R) small molecule agonists, calcium flux assay in KISS1R-HEK293 cells (AID 1920064; active = well fitted curve in the direction sought with a large enough effect in the repeat runs; an effect the other way counts as inactive or inconclusive). The essentials: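 Kinetic calcium assay, 1 s sampling over 3 min at Ex/Em 480/540, in HEK293 cells engineered with human KISS1R; compounds delivered in DMSO after 1 h dye loading.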
Assay [5] can be described thus: G protein-coupled receptor (GPCR) small molecule agonists, calcium flux assay: HEK293 wild type cell line counter screen (AID 1920065). An outline of the steps: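 Calcium-sensitive dye, loaded 1 h at 37 C into cells cultured 18 h, reports compound-evoked calcium release as fluorescence (Ex/Em 480/540), measured over 3 min. Agonist mode; 15-point titrations, triplicate.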

Assay [6] is described as follows: p53 small molecule agonists, cell-based qHTS assay with human liver microsomes (AID 1963577).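 Also: p53 response element beta-lactamase reporter cells with liver microsomes plus NADPH.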 An outline of the steps:
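Metabolically competent format: test substances, human liver microsomes and NADPH (both 0.5 mg/mL final) incubated with p53RE-bla cells 16 h at 37 C. Beta-lactamase reporter signal then quantified by fluorescence.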

A short description of assay [7]: p53 small molecule agonists, cell-based qHTS assay with rat liver microsomes (AID 1963578). An outline of the steps: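 Each plate received p53RE-bla cells, then compound, then rat liver microsomes and NADPH (both 0.5 mg/mL final). Plates were held 16 h at 37 C, and beta-lactamase activity was detected with LiveBLAzer over 2 h.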
Assay [8] is described as follows: p53 small molecule agonists, cell-based qHTS assay with human liver microsomes: qHTS cell viability counter screen (AID 1963579). Also: nearly all actives have a fitted effect of over 45% in size. The essentials:
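Tox21 library compounds, delivered from DMSO stocks, were tested on p53RE-bla cells together with 0.5 mg/mL human liver microsomes and 0.5 mg/mL NADPH (final) over 16 h at 37 C; CellTiter-Glo luminescence served as the cytotoxicity measure.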

Assay [9] in a line: p53 small molecule agonists, cell-based qHTS assay with rat liver microsomes: qHTS cell viability counter screen (AID 1963580). Also: nearly all actives have a fitted effect of over 45% in size. An outline of the steps: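 p53RE-bla HCT-116 cells were exposed 16 h at 37 C to compounds with rat liver microsomes (0.5 mg/mL) and NADPH (0.5 mg/mL). Viability was measured in the same wells as ATP content by CellTiter-Glo luminescence.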
A short description of assay [10]: p53 small molecule agonists, cell-based qHTS assay: qHTS cell viability counter screen (AID 1963581). Also: nearly all actives have a fitted effect of over 45% in size. The essentials:
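Following 5 h attachment, HCT-116 p53RE-bla cells took up compound for 16 h at 37 C; the reporter was read with B/G FRET substrate (2 h RT), and viability then via CellTiter-Glo ATP luminescence.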

Assay [11] can be described thus: p53 small molecule agonists, cell-based qHTS assay (AID 1963582; active = well fitted activation curve with a large enough effect in the signal ratio in the repeat runs, not every such curve was filed as active; the % refers to the signal ratio). An outline of the steps: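 In this cell-based concentration-response screen, a p53 response element drives beta-lactamase; cells received DMSO-borne compounds after 5 h culture and were incubated a further 16 h before FRET substrate development.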
Assay [12] concerns the target 5-hydroxytryptamine receptor 2A (Homo sapiens) (UniProt P28223). The assay is described as follows: 5-hydroxytryptamine receptor 2A (HTR2A) small molecule antagonists, cell-based qHTS assay (AID 1963586). Also: nearly all actives have a fitted effect of over 45% in size. The essentials: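 Antagonist-mode intracellular calcium assay: DOI (4 nM) added after 5 min compound pre-incubation at room temperature to dye-loaded HTR2A-CHO cells. Fluorescence followed for 3 min, sampled every second.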

Assay [13] shares this target. In words: 5-hydroxytryptamine receptor 2A (HTR2A) small molecule agonists, cell-based qHTS assay (AID 1963587). Also: nearly all actives have a fitted effect of over 30% in size. An outline of the steps:
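CHO cells stably expressing human HTR2A, plated 18 h, loaded with calcium dye 1 h at 37 C. Agonist mode: compounds added and intracellular calcium fluorescence recorded kinetically for 2 min at 1 sec intervals.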

The target of assay [14] is Muscarinic acetylcholine receptor M1 (Homo sapiens) (UniProt P11229). In words: Cholinergic receptor muscarinic 1 (CHRM1) small molecule antagonists, cell-based qHTS assay (AID 1963588). Also: nearly all actives have a fitted effect of over 40% in size. The essentials:
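CHRM1-CHO calcium-flux assay, antagonist mode. Cells were seeded 18 h, dye-loaded 1 h at 37 C and given compound for 5 min at RT, then acetylcholine was added at 50nM. FDSS fluorescence was read 3 min; 15 concentrations, three runs.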

Assay [15] can be described thus: cAMP Responsive Elements (CRE) small molecule antagonists, cell-based qHTS assay (AID 1963591; active = well fitted inhibition curve with a large enough effect in the signal ratio in the repeat runs, not every such curve was filed as active; the % refers to the signal ratio). An outline of the steps:
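HEK293T cells carrying a CRE-driven beta-lactamase reporter receive compound and NKH477 (0.25 uM final) for 3 h. Fluorescence from LiveBLAzer B/G FRET substrate is read after 2 h at room temperature.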

The target in assay [16] is Beta-2 adrenergic receptor (Homo sapiens) (UniProt P07550). In words: Adrenergic beta2 receptor (ADRB2) small molecule antagonists, cell-based qHTS assay (AID 1963592). Also: series mostly up to about 92 µM; nearly all actives have a fitted effect of over 50% in size. An outline of the steps: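 Cells (CHO, stable ADRB2 overexpression) incubated 18-20hr at 37C; compounds added from DMSO; agonist mix (1nM isoproterenol, 100uM IBMX, 25uM Ro-20-1724) added; 0.5hr RT; d2-cAMP and anti-cAMP-cryptate added; 1hr RT; 665/615 nm read.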

For assay [17] the target is unchanged. In words: Adrenergic beta2 receptor (ADRB2) small molecule agonists, cell-based qHTS assay (AID 1963593).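 Also: CHO cells stably overexpressing human ADRB2.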 The essentials: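 CHO cells stably over-expressing ADRB2 were plated overnight at 37C, then dosed with compounds plus a stimulation mix containing 100uM IBMX and 25uM Ro-20-1724 for 0.5hr at room temperature. cAMP was measured by HTRF competition, 1hr.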

For assay [18], the target named is D(2) dopamine receptor (Homo sapiens) (UniProt P14416). The assay is described as follows: Dopamine D2 receptor (DRD2) small molecule agonists, cell-based qHTS assay (AID 1963594). Also: nearly all actives have a fitted effect of over 35% in size. An outline of the steps:
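HEK293 cells stably expressing human DRD2, pre-treated with PDE inhibitor Ro20-1724 (0.1 mM final) and compound 10 min at room temperature, then stimulated with NKH477 (200nM […]) for 30 min. cAMP read by HTRF (665/620 nm).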

For assay [19] the target is unchanged. In words: Dopamine D2 receptor (DRD2) small molecule antagonists, cell-based qHTS assay (AID 1963595; active = well fitted inhibition curve with a large enough effect in the signal ratio in the repeat runs, with a control signal flat; the % refers to the signal ratio; also: potency is read from the fitted curve at half-maximal effect). An outline of the steps: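 HEK293 cells stably expressing DRD2 were preincubated with 0.1 mM Ro20-1724, then with compound for 10 min at room temperature. Cells were stimulated with 200 nM NKH477 plus 12 nM quinpirole for 30 min, and cAMP was read by HTRF.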

In assay [20] the target is Muscarinic acetylcholine receptor M1 (Homo sapiens) (UniProt P11229). In words: Cholinergic receptor muscarinic 1 (CHRM1) small molecule agonists, cell-based qHTS assay (AID 1963589). Also: nearly all actives have a fitted effect of over 35% in size. An outline of the steps:
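Measures agonist-induced intracellular calcium rise. Stable human CHRM1 CHO line, 1 h dye load at 37 C, compounds from DMSO, kinetic fluorescence read.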

Values without a mark were called inactive. Inconclusive results are not listed. The source made the active and inactive calls. Unless noted, calls follow the shape of the full dose curve.
% is scaled to controls: 0 for no effect and ±100 for the full control effect.

Gonadotropin-releasing hormone receptor (Homo sapiens), sequence (P30968 whole entry, looked up): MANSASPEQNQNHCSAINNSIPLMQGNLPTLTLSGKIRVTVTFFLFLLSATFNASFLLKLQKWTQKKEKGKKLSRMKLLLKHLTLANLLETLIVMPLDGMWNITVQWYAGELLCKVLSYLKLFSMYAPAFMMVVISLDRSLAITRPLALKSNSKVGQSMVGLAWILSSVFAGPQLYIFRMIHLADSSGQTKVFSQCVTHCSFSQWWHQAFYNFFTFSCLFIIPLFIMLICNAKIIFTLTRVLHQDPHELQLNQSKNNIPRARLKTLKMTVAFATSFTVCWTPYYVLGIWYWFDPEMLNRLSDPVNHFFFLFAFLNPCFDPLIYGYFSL
Beta-2 adrenergic receptor (Homo sapiens), sequence (P07550 whole entry, looked up): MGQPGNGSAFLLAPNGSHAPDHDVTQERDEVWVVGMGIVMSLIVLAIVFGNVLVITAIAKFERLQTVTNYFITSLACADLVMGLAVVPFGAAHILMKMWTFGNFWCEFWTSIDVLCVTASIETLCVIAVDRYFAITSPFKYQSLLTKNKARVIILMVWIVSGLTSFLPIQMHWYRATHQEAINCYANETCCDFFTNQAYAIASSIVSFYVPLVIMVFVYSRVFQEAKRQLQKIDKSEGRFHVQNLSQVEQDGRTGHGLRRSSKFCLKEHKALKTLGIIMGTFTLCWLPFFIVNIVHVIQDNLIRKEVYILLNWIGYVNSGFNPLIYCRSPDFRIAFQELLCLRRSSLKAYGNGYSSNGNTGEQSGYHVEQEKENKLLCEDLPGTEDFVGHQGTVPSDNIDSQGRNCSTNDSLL
5-hydroxytryptamine receptor 2A (Homo sapiens), sequence (P28223 whole entry, looked up): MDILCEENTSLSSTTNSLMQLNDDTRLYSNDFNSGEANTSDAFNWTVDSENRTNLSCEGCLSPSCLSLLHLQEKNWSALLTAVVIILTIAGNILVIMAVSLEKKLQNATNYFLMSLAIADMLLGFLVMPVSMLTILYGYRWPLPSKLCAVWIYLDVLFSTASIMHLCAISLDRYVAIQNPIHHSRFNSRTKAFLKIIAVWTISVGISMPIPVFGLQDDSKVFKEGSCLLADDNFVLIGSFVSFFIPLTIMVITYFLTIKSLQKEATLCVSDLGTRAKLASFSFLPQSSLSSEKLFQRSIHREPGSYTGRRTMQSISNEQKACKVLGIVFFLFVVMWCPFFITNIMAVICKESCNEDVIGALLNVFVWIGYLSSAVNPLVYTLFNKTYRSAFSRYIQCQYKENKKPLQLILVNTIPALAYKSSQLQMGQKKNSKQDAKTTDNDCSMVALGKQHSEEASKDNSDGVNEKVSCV
Muscarinic acetylcholine receptor M1 (Homo sapiens), sequence (P11229 whole entry, looked up): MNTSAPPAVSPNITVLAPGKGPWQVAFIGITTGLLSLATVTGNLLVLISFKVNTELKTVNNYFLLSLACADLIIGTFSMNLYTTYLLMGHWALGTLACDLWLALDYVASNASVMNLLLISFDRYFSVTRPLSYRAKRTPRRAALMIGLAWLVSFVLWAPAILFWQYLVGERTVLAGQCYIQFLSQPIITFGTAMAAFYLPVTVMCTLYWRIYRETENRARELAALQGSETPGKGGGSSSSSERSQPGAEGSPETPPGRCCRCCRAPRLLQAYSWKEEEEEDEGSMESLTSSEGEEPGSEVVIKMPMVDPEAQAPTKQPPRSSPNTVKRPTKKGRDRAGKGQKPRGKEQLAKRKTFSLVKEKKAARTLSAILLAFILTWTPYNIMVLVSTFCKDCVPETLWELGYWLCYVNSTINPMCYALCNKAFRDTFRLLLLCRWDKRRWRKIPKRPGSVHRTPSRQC
D(2) dopamine receptor (Homo sapiens), sequence (P14416 whole entry, looked up): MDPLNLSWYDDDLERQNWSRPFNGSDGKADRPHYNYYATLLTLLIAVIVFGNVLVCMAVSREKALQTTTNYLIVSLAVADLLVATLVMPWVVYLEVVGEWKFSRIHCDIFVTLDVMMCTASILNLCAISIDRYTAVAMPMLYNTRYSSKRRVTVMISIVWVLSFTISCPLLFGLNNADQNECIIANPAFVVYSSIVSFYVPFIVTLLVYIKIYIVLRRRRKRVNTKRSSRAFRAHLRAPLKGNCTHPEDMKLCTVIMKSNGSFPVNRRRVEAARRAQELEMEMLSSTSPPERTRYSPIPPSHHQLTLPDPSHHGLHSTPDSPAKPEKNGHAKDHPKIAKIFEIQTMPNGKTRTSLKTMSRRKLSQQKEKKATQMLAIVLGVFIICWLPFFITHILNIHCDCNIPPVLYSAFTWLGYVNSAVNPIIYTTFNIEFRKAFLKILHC
KiSS-1 receptor (Homo sapiens), sequence (Q969F8 whole entry, looked up): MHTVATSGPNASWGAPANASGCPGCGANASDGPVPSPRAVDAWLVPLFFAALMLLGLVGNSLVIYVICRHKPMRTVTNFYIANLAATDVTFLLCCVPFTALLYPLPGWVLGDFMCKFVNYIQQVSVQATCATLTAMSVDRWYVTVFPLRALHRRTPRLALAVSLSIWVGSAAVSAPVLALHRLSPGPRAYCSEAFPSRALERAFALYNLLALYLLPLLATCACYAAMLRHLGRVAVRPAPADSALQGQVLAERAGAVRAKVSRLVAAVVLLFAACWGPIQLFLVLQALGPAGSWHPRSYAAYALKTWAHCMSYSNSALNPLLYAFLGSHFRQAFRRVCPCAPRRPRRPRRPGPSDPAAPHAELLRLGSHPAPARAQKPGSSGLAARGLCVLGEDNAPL

For the molecule `O=C1OC(=O)C2CC=CCC12` (stereo unspecified), the Potency entry in assay [1], in [2], in assay [3], in assay [4], in [5] and in assay [6] was “inactive” throughout. Moreover, the Potency entry in [7], in assay [8], in assay [9], in assay [10], in assay [11] and in assay [12] was “inactive” in each case. For the same molecule, the Potency result in [13], in [14], in assay [15], in assay [16], in assay [17] and in assay [18] was “inactive” each time. For the same molecule, the Potency result in [19] is “inactive”.

For the molecule `O=C(O)Cc1cccc(-c2cc(CCCCCCc3ccc(O[C@H]4O[C@H](CO)[C@@H](O)[C@H](O)[C@@H]4O)c(-c4cccc(CC(=O)O)c4)c3)ccc2O[C@H]2O[C@H](CO)[C@@H](O)[C@H](O)[C@@H]2O)c1`, the activity change, negative = cytotoxicity in assay [1] is -1.5% [at 0.349 µM]; in assay [8] it was 0.362% [at 0.249 µM]; in [9], 2.63% [at 0.249 µM]; in [10], -10.7% [at 0.249 µM]. The activity, positive = activation in assay [2] is -5.74% [at 0.349 µM]. Also, in assay [3], the activity change is -0.17% [at 0.217 µM, active compounds read high]. The activation in assay [4] was -0.687% [at 0.29 µM]; in assay [5], -0.122% [at 0.217 µM]; in [6], -2.66% [at 0.249 µM]; in [7], 1.81% [at 0.249 µM]; in assay [11], -0.0536% [at 0.249 µM]; in [13], 17.6% [at 0.292 µM]. Also, the activation in [20] was -0.265% [at 0.29 µM]; in [18], -1.23% [at 0.349 µM]. Also, the activity, negative = inhibition in assay [12] is 2.29% [at 0.233 µM]. Besides, the activity change, negative = inhibition in assay [15] was -10.4% [at 0.349 µM]; in [16], 2.66% [at 0.349 µM]; in assay [19], -1.71% [at 0.348 µM].

For `Nc1ncnc2c1ncn2[C@@H]1O[C@H](COP(=O)(O)O)[C@@H](O)[C@H]1O`, the Potency result in [1], in assay [2], in assay [3], in [4], in assay [5] and in assay [6] was “inactive” each time. Further, the Potency result in assay [7], in [8], in assay [9], in [10], in assay [11] and in assay [12] was “inactive” in each case. The Potency result in assay [13], in assay [14], in [15], in [16] and in assay [17] was “inactive” in each case. In addition, the Potency in assay [19] is 944 nM (active).

`CC(C)OC=O`: the Potency result in [1], in [2], in assay [3], in assay [4], in assay [5] and in assay [6] was “inactive” each time. The Potency entry in [7], in [8], in [9], in assay [10], in assay [11] and in assay [12] was “inactive” throughout. The Potency result in assay [13], in assay [20], in assay [15], in assay [16], in assay [17] and in assay [18] was “inactive” in each case. In [19], the Potency result is “inactive”.

Consider `Cc1ccccc1N=O`, for which the Potency entry in assay [1], in assay [2], in assay [3], in [4], in assay [5] and in [6] was “inactive” throughout. Besides, the Potency entry in assay [7], in assay [8], in assay [9], in assay [10], in assay [11] and in assay [12] was “inactive” throughout. The Potency result in [13], in assay [14], in [15], in assay [16], in assay [18] and in [19] was “inactive” throughout.

On to `CO/N=C(/C(=O)N[C@@H]1C(=O)N2C(C(=O)O)=C(COC(N)=O)CS[C@H]12)c1ccco1`, for which the Potency entry in [1], in assay [2], in assay [3], in assay [4], in [5] and in assay [6] was “inactive” in each case. In addition, the Potency entry in assay [7], in assay [8], in assay [9], in [10], in assay [11] and in [12] was “inactive” throughout. Moreover, the Potency entry in assay [13], in assay [20], in assay [15], in assay [16], in assay [17] and in [18] was “inactive” in each case. In assay [19], the Potency result was “inactive”.
